Bioassay records deposited in PubChem BioAssay by National Center for Advancing Translational Sciences (NCATS).
USP2a inh = blocks human ubiquitin-specific protease USP2a; O75604; USP2 core, Ub-CHOP2 coupled fluorogenic reporter, 485/531; Potency, µM (top dose mostly 38.3 µM), usual class: inhibitors; actives 0.01% (n = 330,000); AID 463254
Target sequence (O75604 whole entry, looked up): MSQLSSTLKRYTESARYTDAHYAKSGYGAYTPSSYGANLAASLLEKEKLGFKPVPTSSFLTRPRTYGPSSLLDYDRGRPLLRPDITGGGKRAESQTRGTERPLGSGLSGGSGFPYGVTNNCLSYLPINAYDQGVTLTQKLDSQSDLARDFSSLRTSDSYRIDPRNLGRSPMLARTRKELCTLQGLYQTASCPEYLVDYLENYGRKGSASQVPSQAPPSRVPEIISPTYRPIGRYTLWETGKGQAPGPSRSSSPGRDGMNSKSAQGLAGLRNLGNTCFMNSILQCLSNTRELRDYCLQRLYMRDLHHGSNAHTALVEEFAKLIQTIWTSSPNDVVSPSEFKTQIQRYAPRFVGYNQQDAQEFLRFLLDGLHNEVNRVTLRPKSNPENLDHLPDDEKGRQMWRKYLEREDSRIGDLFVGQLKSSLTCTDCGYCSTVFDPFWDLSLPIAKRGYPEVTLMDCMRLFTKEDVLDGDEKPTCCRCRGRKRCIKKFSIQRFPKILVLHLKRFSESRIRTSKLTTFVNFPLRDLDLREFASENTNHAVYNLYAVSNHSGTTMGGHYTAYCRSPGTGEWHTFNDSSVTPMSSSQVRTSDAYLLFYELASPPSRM
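USP2 core (10nM final) preincubated 30min RT with compound in 20mM Tris-HCl pH 8.0, 2mM CaCl2, 2mM beta-mercaptoethanol, 0.05% CHAPS; 25nM Ub-CHOP2 plus 25nM reporter substrate added, fluorescence (Ex485/Em531) read after 60min.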
IL-1B inflam inh = inhibitors of inflammasome signaling (IL-1 beta secretion); actives 4.7% (n = 360,000); THP-1 LPS/ATP IL-1B secretion, AlphaLISA, 16 h; stronger effect = lower value; activity change, % at 57.5 µM; in the data active means activity change below about -50%; inconclusive means mostly about -30% to -49%
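Secreted IL-1B measured by AlphaLISA bead assay after 16 h compound exposure of THP-1 cells; compounds (final up to 57.5 uM) added 1 h before LPS (250 ng/mL) and ATP (1.25 mM) stimulation; lower signal means less secretion.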
ATXN2 expr inh = reduces ATXN2 reporter expression in HEK-293 cells | HEK-293 ATXN2-luciferase reporter, luminescence, 24 h | Potency, µM (titrated, usually from 57 µM), most hits filed as inhibitors | actives 0.72% (n = 360,000) | AID 1745845; further: nearly all actives have a fitted effect of over 55% in size
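ATXN2-luciferase reporter cells (luciferase flanked by upstream and downstream ATXN2 gene portions) were treated 24 h at 37 °C with compounds at up to 57 uM. SteadyGlo luminescence gave expression; GF-AFC fluorescence gave viability.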
ATXN viability = viability counter-screen for ATXN expression inhibitors; S2 cells (HEK-293 line with an ATXN2-luciferase reporter) viability, CellTiter-Fluor protease fluorescence, 24 h; actives 0.49% (n = 400,000); AID 651635; Potency, µM (titrated, usually from 56.7 µM), actives largely listed as cytotoxic; further: nearly all actives have a fitted effect of over 40% in size
USP1 inh = USP1/UAF1 (human) deubiquitinase inhibition; O94782; recombinant USP1/UAF1, Ub-Rhodamine cleavage fluorescence; actives 0.23% (n = 390,000); Potency, µM (series often up to 57.1 µM), usual class: inhibitors; AID 743255; further: nearly all actives have a fitted effect of over 60% in size
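In this screen, compounds sit with the deubiquitinase complex (1nM) for 15 min at room temperature before Ub-Rho is added at 150nM final. Fluorescence rise is then followed for 6 reads every 60 seconds.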
Hits are given with their value; . = inactive; ? = inconclusive; / = not tested or not shown; [ ] = another dose, or the depositor's remark. An excerpt weighted towards active compounds, which were near 4.8% of everything screened. Unless noted, the call rests on the fitted dose curve; in most records, active means well fitted curve in the direction sought with a large enough effect; inconclusive means small, poorly fitted or top-dose-only effect, or another doubt; inactive means no such curve, though single readings can be large; an effect the other way counts as inactive or inconclusive.

SMILES	USP2a inh	IL-1B inflam inh	ATXN2 expr inh	ATXN viability	USP1 inh
CC(=O)Oc1c(-c2ccco2)oc2ccccc2c1=O	.	-81.9	.	/	.
COc1ccc(-c2nc(C#N)c(N3CCC(C)CC3)o2)cc1	.	-52	.	.	.
Cc1cc2[nH]c3c4ccccc4nc(C)c3c2cc1C	/	-112.4	?	/	.
COc1ccc(NCc2nn(CC(=O)c3ccc(Br)cc3)c3[n+]2CCCCC3)cc1	.	?	.	?	.
COc1ccc(S(=O)(=O)N(Cc2nc(-c3ccc(Cl)cc3)no2)C2CCCCC2)cc1	/	/	/	/	.
Cc1ccc(Cn2cnc3ccccc32)cc1	.	-54	.	.	.
CCCCOc1ccc(C(=O)N/C(=C/C=C/c2ccccc2)C(=O)NCCO)cc1	.	-52.6	.	.	.
O=C(Nc1ccc(N2CCN(Cc3ccccc3F)CC2)cc1)c1ccccc1[N+](=O)[O-]	.	.	.	.	?
O=C(NCCc1ccccc1)c1cccc(N2CCCC2=O)c1	.	.	/	.	.
CC1CCCCN1CC(O)COCCC12CC3CC(CC(C3)C1)C2 (centres undefined)	.	-61.4	.[11.3 µM]	.	.
O=C(COC(=O)c1ccc(O)cc1O)NC1CC1	.	.	.	.	.
CCc1nc2ccccc2c(C(=O)OCC(=O)Nc2cccc(S(=O)(=O)NC3=NCCCCC3)c2)c1C	.	-84	22µM	?	.
CCOC(=O)c1sc(NC(=O)Nc2ccc(Cl)cc2)cc1C	.	-103	?	.	.
Cc1ccccc1C(=O)N1CCN=C1SCc1ccc([N+](=O)[O-])cc1	.	-77.3	.	.	.
COc1ccc(CN2CCOc3ccc(CN4CCN(CCO)CC4)cc3C2)c2ccccc12	/	/	/	.	/
CNC(=S)/N=C(/Nc1ccccc1)c1ccccc1	.	-69	.	.	.
CCC(C)NCCOCCOc1ccc(Cl)c2ccccc12 (centres undefined)	.	-104	.[11.3 µM]	?	.
COc1ccc(/C=C2/SC(=S)N(CCC(=O)N3CCN(C)CC3)C2=O)cc1	.	-83.9	.	?	.
Cc1ccccc1Nc1nc(N)nc(CN(C)c2ccccc2)n1	.	.	.	.	.
Cc1cccnc1Nc1nc(-c2ccccn2)cs1	.	-111.5	?	/	.
COc1ccc(N)c2c1C(=O)c1ccccc1C2=O	.	-84.7	.	.	.
O=C(Cn1cccc1C(=O)c1ccccc1)NCCCN1CCOCC1	.	.	.	.	.
Cc1ccc(N2CCN(C(=O)c3cc(-c4ccc(F)cc4)[nH]c3C)CC2C)cc1 (centres undefined)	.	-59	.	.	.
O=C(Nc1ccc(N2CCN(C(=O)c3cccs3)CC2)cc1)c1ccc(F)cc1	.	/	.	.	.
CCCc1cc(=O)[nH]c(Nc2ccc(OCC)cc2)n1	/	/	/	/	.
SMILES	USP2a inh	IL-1B inflam inh	ATXN2 expr inh	ATXN viability	USP1 inh
COc1ccc(F)c(CN2CCOc3ccc(CN4CCCCC4CO)cc3C2)c1 (centres undefined)	/	/	/	.	/
Cc1noc(C)c1S(=O)(=O)N(C)C[C@H]1Oc2c(NS(=O)(=O)c3cn(C)cn3)cccc2C(=O)N([C@H](C)CO)C[C@@H]1C	.	.	.	.	.
CCC(=O)OCC(=O)N=c1sccn1Cc1ccc(C)cc1	.	.	.	.	.
CCc1nc(N2CCC3(CC2)OCCO3)c2nnn(Cc3ccccc3)c2n1	.	?	.	.	.
Cc1nc(N2CCCC2)ncc1C(=O)NCc1ccc(Cl)cc1	/	/	.	.	.
COc1cc2c(CCNC(C)=O)c[nH]c2cc1Cl	.	.	.	.	.
COC(=O)CN(C#N)c1nc(NCc2ccccc2)nc(OC)n1	.	-66.7	/	?	.
COc1ccccc1CC(=O)Nc1ccc([N+](=O)[O-])cc1O	.	-63	?	.	.
COC(=O)Nc1ccc2c(c1)N(C(=O)CCCl)c1ccccc1S2	.	-96.4	.	?	?
C=C(C)COc1ccc2oc(C)c(C(=O)OCCOC)c2c1	.	.	.	.	.
COC(=O)c1c(NC(=O)c2nc3ccccc3s2)sc2c1CC(C)(C)NC2(C)C	.	.	.	.	.
Cc1cc(/C=C2\SC(=S)N(C)C2=O)c(C)n1-c1ccc(O)cc1	.	?	?	?	?
CN(C)c1ccc(C(=O)N/N=C/c2cc(Br)cc(Br)c2O)cc1	.	.	3.5µM	.	?
CCOC(=O)C1CCN(C(=O)c2ccc(NS(=O)(=O)c3ccc(F)cc3C)cc2)CC1	.	-97.1	.	.	.
COc1cc(C(=O)N/N=C/c2ccc(OC(=O)c3ccccc3Cl)cc2)ccc1O	.	-72.4	.	.	.
c1ccc2c(c1)Nc1ccncc1S2	.	-94	.	.	.
COc1cc(/C=N/NC(=O)c2ccc3nc[nH]c3c2)cc(OC)c1OC	.	-66.6	.	?	.
COc1ccc(C(=O)/C=C/c2ccccc2F)c(OC(=O)c2ccc([N+](=O)[O-])cc2)c1	.	-101	.	?	.
CS(=O)(=O)c1ccc(Sc2nc3ccccc3s2)c([N+](=O)[O-])c1	.	-121	?	?	.
O=C(Nc1ccc(Cl)c(Cl)c1)C1CC(=O)N(c2ccc(Br)cc2)C1 (centres undefined)	.	-59.7	.	.	.
COc1cc(C(=O)NCC(=O)N/N=C/c2ccc(-c3ccc([N+](=O)[O-])cc3)o2)cc(OC)c1OC	.	?	.	?	.
COc1cccc(NC(=O)CN(C)C(=O)CCC(=O)c2cc(C)sc2C)c1	.	.	.	.	.
COc1cc(CNCc2cccs2)ccc1OCc1cccs1	.	-83.9	.	.	.
O=C(COC(=O)c1ccc2ccccc2n1)Nc1cccc(S(=O)(=O)NC2=NCCCCC2)c1	.	.	/	.	.
Nc1cccc2c1C(=O)N(C(=O)/C=C/c1ccc(F)cc1)C2=O	.	-77.5	?	/	.
O=C(CCl)N=c1sccn1Cc1ccc(Cl)cc1Cl	.	-96.8	.	?	.
Cc1ccc(O)c(-c2cc(-c3ccccc3C)[nH]n2)c1	.	-95	.	?	.
COc1cccc(OC)c1C(=O)Nc1sc2c(c1C(N)=O)CCN(Cc1ccccc1)C2	.	.	.	.	.
